# Experimental data taken from publication PMC7862700, “An all-to-all approach to the identification of sequence-specific readers for epigenetic DNA modifications on cytosine”.
# Assays:
# Experiment in all cases: DAPPL (digital affinity profiling via proximity ligation, sequencing); 10 mM Tris-HCl pH 7.5, 50 mM NaCl, 1 mM DTT, 4% glycerol, room temperature, 30 min; GST-TFs on glutathione beads, 16-mer random dsDNA library, 0.1% formaldehyde crosslink after washing; high values mean tight binding
# [1] = biological target: T1, FLI1 (Homo sapiens, UniProt Q01543 1-452); conditions: protein: recombinant; tags: N-terminal GST; dsDNA, one strand shown
# T1 sequence: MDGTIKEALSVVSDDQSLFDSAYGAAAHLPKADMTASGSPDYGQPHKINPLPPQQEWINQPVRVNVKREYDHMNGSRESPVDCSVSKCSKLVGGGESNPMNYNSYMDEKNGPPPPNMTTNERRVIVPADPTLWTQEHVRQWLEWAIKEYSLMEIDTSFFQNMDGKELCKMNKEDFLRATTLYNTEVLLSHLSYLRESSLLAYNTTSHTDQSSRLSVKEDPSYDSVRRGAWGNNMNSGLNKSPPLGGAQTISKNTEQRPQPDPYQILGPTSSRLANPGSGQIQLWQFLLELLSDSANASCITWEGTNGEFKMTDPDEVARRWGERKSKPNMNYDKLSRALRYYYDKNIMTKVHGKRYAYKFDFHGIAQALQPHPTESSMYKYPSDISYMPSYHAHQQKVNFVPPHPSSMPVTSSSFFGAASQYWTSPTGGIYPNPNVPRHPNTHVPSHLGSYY
# Method in brief: (§1)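 Binding signal is each hexamer's read frequency for a factor divided by its frequency in the tag-only sample. The factors were GST-fused human transcription factors from yeast, captured on glutathione beads, DNA-barcoded and pooled with that sample. Pools were incubated with 200 nmole of a random double-stranded 16-mer DNA library in Tris/NaCl/DTT/glycerol buffer at room temperature for 30 min, then washed, crosslinked with 0.1% formaldehyde, proximity-ligated with BsaI/T4 ligase (1 h, 37 °C), PCR-amplified and sequenced on an Illumina NextSeq500.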
# [2] = biological target: T2, ELK1 (Homo sapiens, UniProt P19419 1-428); conditions: protein: recombinant; tags: N-terminal GST; dsDNA, one strand shown
# T2 sequence: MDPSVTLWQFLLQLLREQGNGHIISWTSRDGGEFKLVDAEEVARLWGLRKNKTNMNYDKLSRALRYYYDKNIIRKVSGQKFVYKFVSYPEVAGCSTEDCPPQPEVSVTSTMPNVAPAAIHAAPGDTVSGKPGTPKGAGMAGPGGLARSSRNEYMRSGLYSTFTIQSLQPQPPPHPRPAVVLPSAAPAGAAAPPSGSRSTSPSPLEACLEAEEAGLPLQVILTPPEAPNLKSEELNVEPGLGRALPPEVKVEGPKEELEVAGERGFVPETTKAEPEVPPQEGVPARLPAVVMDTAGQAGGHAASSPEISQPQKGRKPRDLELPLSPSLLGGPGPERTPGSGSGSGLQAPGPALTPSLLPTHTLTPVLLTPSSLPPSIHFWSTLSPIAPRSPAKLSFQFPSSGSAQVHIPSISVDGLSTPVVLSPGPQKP
# Method in brief: as §1
# [3] = biological target: T3, GABPA (Homo sapiens, UniProt Q06546 1-454); conditions: protein: recombinant; tags: N-terminal GST; dsDNA, one strand shown
# T3 sequence: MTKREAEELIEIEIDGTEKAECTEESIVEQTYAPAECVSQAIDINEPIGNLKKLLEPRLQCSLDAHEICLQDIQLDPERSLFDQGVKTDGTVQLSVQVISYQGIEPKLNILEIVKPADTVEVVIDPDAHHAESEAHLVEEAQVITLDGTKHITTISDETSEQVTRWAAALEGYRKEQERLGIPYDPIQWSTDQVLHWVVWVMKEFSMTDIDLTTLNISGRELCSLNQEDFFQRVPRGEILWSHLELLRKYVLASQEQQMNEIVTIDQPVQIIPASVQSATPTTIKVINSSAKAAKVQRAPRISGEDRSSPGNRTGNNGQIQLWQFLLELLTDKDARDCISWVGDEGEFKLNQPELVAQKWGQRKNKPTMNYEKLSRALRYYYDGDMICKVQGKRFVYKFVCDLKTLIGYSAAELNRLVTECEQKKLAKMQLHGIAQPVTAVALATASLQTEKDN
# Method in brief: as §1
# [4] = biological target: T4, ERG (Homo sapiens, UniProt P11308 1-479); conditions: protein: recombinant; tags: N-terminal GST; dsDNA, one strand shown
# T4 sequence: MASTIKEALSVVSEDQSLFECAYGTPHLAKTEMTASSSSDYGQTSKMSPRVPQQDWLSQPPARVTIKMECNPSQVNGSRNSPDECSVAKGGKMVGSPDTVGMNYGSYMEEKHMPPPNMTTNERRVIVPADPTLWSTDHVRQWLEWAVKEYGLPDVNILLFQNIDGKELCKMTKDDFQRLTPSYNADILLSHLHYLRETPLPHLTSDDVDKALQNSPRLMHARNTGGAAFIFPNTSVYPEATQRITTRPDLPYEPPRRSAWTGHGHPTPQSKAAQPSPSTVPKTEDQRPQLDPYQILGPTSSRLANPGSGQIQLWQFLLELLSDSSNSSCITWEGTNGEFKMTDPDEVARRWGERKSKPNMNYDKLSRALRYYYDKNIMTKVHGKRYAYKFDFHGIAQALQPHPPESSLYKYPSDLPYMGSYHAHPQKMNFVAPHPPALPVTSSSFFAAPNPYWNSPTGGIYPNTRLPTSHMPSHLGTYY
# Method in brief: as §1
# [5] = biological target: ELF1 (Homo sapiens, UniProt P32519 1-619); conditions: protein: recombinant; tags: N-terminal GST; dsDNA, one strand shown
# Method in brief: as §1
# [6] = biological target: T5, EHF (Homo sapiens, UniProt Q9NZC4 1-300); conditions: protein: recombinant; tags: N-terminal GST; dsDNA, one strand shown
# T5 sequence: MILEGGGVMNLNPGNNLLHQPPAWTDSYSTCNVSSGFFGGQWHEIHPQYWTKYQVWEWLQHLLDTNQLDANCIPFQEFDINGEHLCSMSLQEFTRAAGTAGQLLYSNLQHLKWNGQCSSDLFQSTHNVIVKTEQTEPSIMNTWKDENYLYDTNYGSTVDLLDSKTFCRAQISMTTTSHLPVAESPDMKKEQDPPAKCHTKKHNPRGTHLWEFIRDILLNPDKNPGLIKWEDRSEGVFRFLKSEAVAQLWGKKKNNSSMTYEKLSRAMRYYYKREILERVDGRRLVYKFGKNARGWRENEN
# Method in brief: as §1
# [7] = biological target: SPI1 (Homo sapiens, UniProt P17947 1-270); conditions: protein: recombinant; tags: N-terminal GST; dsDNA, one strand shown
# Method in brief: as §1
# [8] = biological target: SPIB (Homo sapiens, UniProt Q01892 1-262); conditions: protein: recombinant; tags: N-terminal GST; dsDNA, one strand shown
# Method in brief: as §1
# [9] = biological target: T6, ELK3 (Homo sapiens, UniProt P41970 1-407); conditions: protein: recombinant; tags: N-terminal GST; dsDNA, one strand shown
# T6 sequence: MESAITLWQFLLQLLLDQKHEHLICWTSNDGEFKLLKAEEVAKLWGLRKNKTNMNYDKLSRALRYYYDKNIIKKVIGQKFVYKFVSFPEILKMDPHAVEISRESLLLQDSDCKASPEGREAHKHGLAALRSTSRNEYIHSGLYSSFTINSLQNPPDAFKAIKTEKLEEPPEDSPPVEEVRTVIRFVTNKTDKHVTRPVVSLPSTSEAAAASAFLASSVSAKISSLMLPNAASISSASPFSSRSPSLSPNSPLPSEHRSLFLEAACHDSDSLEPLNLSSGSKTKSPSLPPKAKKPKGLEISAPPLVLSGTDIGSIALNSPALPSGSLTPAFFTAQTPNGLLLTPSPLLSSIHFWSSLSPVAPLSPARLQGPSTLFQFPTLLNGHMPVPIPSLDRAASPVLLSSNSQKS
# Method in brief: as §1
# [10] = biological target: T7, FEV (Homo sapiens, UniProt Q99581 1-238); conditions: protein: recombinant; tags: N-terminal GST; dsDNA, one strand shown
# T7 sequence: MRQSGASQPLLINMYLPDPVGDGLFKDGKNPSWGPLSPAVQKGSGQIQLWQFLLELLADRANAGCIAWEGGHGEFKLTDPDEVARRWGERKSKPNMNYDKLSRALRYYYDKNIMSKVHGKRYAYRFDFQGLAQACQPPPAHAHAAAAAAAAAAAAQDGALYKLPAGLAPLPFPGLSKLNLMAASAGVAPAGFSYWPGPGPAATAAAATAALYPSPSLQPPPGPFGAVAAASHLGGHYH
# Method in brief: as §1
# [11] = biological target: ETV5 (Homo sapiens, UniProt P41161 1-510); conditions: protein: recombinant; tags: N-terminal GST; dsDNA, one strand shown
# Method in brief: as §1
# [12] = biological target: HSF1 (Homo sapiens, UniProt Q00613 1-529); conditions: protein: recombinant; tags: N-terminal GST; chain copies: 3; dsDNA, one strand shown
# Method in brief: as §1
# [13] = biological target: T8, SPIC (Homo sapiens, UniProt Q8N5J4 1-248); conditions: protein: recombinant; tags: N-terminal GST; dsDNA, one strand shown
# T8 sequence: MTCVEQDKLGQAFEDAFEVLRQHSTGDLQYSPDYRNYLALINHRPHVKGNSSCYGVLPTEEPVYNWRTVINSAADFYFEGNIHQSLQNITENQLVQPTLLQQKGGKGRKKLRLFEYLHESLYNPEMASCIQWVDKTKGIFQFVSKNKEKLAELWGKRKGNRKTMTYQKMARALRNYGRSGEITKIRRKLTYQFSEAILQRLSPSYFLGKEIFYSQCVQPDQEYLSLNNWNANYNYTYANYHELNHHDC
# Method in brief: as §1
# [14] = biological target: ELF4 (Homo sapiens, UniProt Q99607 1-663); conditions: protein: recombinant; tags: N-terminal GST; dsDNA, one strand shown
# Method in brief: as §1
# [15] = biological target: T9, ELK4 (Homo sapiens, UniProt P28324-2 1-405); conditions: protein: recombinant; tags: N-terminal GST; dsDNA, one strand shown
# T9 sequence: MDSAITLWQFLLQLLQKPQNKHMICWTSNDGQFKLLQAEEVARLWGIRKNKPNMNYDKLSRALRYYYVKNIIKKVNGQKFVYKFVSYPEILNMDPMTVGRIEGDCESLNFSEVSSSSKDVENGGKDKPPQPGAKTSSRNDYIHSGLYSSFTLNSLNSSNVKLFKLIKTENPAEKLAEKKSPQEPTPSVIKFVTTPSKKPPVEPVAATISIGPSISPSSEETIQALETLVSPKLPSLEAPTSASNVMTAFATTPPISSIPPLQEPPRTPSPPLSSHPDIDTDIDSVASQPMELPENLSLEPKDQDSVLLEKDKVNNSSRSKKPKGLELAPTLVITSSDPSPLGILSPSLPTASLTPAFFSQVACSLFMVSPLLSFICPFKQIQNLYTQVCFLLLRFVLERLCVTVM
# Method in brief: as §1
# [16] = biological target: T10, ETV2 (Homo sapiens, UniProt O00321 1-342); conditions: protein: recombinant; tags: N-terminal GST; dsDNA, one strand shown
# T10 sequence: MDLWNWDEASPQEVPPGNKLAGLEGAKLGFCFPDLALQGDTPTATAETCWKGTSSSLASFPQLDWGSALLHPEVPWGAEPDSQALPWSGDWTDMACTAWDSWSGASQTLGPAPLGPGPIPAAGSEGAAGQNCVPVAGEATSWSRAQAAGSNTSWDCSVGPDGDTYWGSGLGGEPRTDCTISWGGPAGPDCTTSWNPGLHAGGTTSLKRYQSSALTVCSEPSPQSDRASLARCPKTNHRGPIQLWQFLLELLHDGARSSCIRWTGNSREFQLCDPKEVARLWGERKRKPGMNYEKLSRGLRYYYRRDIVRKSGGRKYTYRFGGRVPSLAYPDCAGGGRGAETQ
# Method in brief: as §1
# [17] = biological target: T11, ELF3 (Homo sapiens, UniProt P78545 1-371); conditions: protein: recombinant; tags: N-terminal GST; dsDNA, one strand shown
# T11 sequence: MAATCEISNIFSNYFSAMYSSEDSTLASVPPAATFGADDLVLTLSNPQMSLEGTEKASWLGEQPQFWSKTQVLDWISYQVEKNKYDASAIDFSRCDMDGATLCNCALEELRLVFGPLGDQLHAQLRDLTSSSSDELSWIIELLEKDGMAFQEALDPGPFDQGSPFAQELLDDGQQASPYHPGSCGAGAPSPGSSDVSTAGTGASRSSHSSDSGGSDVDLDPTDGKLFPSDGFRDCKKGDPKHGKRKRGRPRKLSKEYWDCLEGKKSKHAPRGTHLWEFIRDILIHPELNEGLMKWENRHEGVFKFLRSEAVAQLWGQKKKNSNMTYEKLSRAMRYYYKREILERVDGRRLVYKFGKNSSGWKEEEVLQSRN
# Method in brief: as §1
# [18] = biological target: CRX (Homo sapiens, UniProt O43186 1-299); conditions: protein: recombinant; tags: N-terminal GST; dsDNA, one strand shown
# Method in brief: as §1
# [19] = biological target: ETV1 (Homo sapiens, UniProt P50549 1-477); conditions: protein: recombinant; tags: N-terminal GST; dsDNA, one strand shown
# Method in brief: as §1
# Sequence of ELF1 (P32519 whole entry): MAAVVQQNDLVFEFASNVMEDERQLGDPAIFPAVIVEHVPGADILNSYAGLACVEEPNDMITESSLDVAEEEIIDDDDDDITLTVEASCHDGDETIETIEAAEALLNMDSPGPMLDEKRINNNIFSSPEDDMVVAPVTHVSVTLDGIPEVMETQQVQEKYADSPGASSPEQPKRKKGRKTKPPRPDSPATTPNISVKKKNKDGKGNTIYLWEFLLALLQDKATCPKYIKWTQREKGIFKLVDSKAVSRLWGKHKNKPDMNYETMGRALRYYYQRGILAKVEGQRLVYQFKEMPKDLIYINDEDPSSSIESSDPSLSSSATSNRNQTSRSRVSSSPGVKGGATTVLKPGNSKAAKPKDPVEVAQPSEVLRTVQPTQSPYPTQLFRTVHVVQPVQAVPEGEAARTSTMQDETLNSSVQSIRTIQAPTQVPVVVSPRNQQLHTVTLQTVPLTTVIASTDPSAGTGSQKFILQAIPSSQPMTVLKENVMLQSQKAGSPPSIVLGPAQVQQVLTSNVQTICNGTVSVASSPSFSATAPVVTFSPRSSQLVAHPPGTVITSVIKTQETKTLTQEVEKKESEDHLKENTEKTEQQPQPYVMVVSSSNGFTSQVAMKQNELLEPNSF
# Sequence of ETV5 (P41161 whole entry): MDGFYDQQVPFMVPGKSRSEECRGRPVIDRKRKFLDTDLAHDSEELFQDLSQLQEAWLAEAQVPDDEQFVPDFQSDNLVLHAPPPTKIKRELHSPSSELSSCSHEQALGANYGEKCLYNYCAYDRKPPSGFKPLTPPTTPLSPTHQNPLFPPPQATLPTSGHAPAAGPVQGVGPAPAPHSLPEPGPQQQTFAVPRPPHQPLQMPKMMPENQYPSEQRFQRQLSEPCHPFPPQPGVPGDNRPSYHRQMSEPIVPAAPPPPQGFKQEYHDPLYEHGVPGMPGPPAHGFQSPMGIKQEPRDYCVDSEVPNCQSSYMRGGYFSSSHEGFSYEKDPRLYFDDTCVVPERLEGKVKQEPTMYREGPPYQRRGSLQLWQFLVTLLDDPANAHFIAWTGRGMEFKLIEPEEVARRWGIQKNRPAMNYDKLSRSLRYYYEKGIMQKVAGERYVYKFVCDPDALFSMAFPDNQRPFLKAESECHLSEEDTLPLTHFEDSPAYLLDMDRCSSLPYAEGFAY
# Sequence of CRX (O43186 whole entry): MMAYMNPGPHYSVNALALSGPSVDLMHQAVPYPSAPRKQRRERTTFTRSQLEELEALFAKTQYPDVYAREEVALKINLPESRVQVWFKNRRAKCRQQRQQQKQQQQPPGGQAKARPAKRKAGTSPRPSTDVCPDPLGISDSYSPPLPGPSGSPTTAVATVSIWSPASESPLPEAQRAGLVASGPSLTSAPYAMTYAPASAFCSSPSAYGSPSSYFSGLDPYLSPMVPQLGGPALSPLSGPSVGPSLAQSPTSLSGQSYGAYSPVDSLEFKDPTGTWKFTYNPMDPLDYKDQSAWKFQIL
# Sequence of HSF1 (Q00613 whole entry): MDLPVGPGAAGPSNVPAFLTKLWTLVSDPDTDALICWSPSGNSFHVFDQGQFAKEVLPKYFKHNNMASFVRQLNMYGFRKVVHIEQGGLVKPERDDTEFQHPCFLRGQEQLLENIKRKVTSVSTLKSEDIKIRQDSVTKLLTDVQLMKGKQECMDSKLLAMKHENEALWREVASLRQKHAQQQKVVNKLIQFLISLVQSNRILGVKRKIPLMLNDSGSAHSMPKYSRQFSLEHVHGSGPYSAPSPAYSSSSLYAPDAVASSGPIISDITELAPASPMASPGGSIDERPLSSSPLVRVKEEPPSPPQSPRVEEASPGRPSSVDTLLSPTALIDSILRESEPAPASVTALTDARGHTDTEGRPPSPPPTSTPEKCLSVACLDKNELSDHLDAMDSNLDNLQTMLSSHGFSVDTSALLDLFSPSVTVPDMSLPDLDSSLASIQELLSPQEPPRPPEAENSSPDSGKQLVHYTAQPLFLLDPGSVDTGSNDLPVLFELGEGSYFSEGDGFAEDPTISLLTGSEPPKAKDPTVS
# Sequence of ELF4 (Q99607 whole entry): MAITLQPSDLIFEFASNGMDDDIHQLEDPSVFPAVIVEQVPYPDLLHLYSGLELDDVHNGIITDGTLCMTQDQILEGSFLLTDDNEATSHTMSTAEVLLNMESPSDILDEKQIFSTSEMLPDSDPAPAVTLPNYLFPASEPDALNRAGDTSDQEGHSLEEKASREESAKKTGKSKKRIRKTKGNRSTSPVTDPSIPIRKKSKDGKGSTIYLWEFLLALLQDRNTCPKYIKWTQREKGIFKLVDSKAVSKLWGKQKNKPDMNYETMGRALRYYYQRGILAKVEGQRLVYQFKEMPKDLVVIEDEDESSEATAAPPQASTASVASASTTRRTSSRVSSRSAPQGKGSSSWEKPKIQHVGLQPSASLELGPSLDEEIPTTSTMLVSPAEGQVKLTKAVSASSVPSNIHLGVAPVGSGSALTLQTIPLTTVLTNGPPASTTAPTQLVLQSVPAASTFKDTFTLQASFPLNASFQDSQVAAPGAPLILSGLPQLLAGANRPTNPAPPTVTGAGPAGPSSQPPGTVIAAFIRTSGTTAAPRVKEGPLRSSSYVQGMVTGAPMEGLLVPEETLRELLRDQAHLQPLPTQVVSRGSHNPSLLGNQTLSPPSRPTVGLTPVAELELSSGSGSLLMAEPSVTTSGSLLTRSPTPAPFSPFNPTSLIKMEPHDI
# Sequence of SPIB (Q01892 whole entry): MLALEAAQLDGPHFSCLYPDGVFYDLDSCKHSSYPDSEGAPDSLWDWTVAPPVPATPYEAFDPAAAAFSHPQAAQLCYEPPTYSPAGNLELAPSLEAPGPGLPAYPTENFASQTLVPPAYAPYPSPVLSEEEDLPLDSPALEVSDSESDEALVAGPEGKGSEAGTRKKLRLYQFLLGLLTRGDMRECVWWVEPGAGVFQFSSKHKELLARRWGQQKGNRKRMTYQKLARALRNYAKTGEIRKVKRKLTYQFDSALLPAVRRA
# Sequence of ETV1 (P50549 whole entry): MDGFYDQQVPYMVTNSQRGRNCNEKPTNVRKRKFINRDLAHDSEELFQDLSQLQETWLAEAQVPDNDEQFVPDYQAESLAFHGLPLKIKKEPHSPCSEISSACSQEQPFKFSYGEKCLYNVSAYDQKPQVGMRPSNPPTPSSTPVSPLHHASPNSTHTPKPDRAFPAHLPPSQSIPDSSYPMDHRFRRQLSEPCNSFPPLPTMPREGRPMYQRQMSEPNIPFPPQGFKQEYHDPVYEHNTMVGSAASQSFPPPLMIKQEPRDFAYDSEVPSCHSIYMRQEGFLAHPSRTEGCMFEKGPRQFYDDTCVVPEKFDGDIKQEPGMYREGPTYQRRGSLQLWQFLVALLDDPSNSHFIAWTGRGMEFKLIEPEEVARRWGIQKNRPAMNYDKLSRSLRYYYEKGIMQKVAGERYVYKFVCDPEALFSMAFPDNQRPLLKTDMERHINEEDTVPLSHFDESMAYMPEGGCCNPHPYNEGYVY
sequence,measurement,setting,value
CTCGAA,binding signal,[1],"1.23 fold enrichment (6-mer frequency, TF over GST control)"
same,binding signal,[2],"1.12 fold enrichment (6-mer frequency, TF over GST control)"
same,binding signal,[3],"1.26 fold enrichment (6-mer frequency, TF over GST control)"
same,binding signal,[4],"1.13 fold enrichment (6-mer frequency, TF over GST control)"
same,binding signal,[5],"1.18 fold enrichment (6-mer frequency, TF over GST control)"
same,binding signal,[6],"1.21 fold enrichment (6-mer frequency, TF over GST control)"
same,binding signal,[7],"1.17 fold enrichment (6-mer frequency, TF over GST control)"
same,binding signal,[8],"1.12 fold enrichment (6-mer frequency, TF over GST control)"
same,binding signal,[9],"1.21 fold enrichment (6-mer frequency, TF over GST control)"
same,binding signal,[10],"1.17 fold enrichment (6-mer frequency, TF over GST control)"
same,binding signal,[11],"1.2 fold enrichment (6-mer frequency, TF over GST control)"
same,binding signal,[12],"4.2 fold enrichment (6-mer frequency, TF over GST control)"
same,binding signal,[13],"1.15 fold enrichment (6-mer frequency, TF over GST control)"
same,binding signal,[14],"1.2 fold enrichment (6-mer frequency, TF over GST control)"
same,binding signal,[15],"1.34 fold enrichment (6-mer frequency, TF over GST control)"
same,binding signal,[16],"1.16 fold enrichment (6-mer frequency, TF over GST control)"
same,binding signal,[17],"1.11 fold enrichment (6-mer frequency, TF over GST control)"
same,binding signal,[18],"1.9 fold enrichment (6-mer frequency, TF over GST control)"
same,binding signal,[19],"1.1 fold enrichment (6-mer frequency, TF over GST control)"
